In PubChem BioAssay:
Active and inactive are the calls of the source. Unless noted, how the calls were made is not given here.

Experiments:
[1] = tested on: Wnt5a (protein binding on small-molecule microarray); experiment: Wnt5a binders on small-molecule microarray, primary screen, biophysical, 635/667 nm fluorescence (AID 1142); conditions: 635 nm fluorescence, higher = more signal;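 further: fluorescence read at 667 nm with signal to noise per printed feature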
[2] = cell viability in Huh7 cells, primary screen, cytotoxicity control for HCV replication inhibitor project, CellTiter-Glo luminescence, basal, 48 h (AID 1143); conditions: Huh7 HCV replicon, higher = more signal, called active from +8 up or from −8 down;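 further: Huh7 hepatoma cells carrying a hepatitis C replication reporter with no stimulus; test concentration not given here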
[3] = P. aeruginosa biofilm formation inhibitors, primary screen, PAO1 strain, BacTiter-Glo luminescence, LB-PBS (AID 1144); conditions: 12 h, higher = more signal
[4] = CREB reporter modulators without forskolin, primary screen, cell-based, PC12, CRE-LacZ reporter, unstimulated (AID 1145); conditions: no forskolin, luminescence, 4.5 h, higher = more signal, called active from +8 up or from −8 down
[5] = CREB reporter modulators under forskolin, primary screen, cell-based, PC12, CRE-LacZ reporter, forskolin-stimulated (AID 1146); conditions: luminescence, 4.5 h, higher = more signal, called active from +8 up or from −8 down;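 further: PC12 cells with 6xCRE LacZ reporter stimulated by forskolin 10 µM; beta-galactosidase reporter signal reflecting CREB driven transcription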
[6] = target: Streptavidin (Streptomyces avidinii) (UniProt P22629); experiment: streptavidin binders on small-molecule microarray, primary screen, artefact control for SMM compound annotation, biophysical, 635/667 nm fluorescence (AID 1147); conditions: streptavidin binding, higher = more signal;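 further: signal reflects streptavidin binding to arrayed compounds as a control protein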
[7] = small-molecule binders of probe aInhba, primary screen, biochemical, small-molecule microarray, 635/667 nm fluorescence (AID 1148); conditions: higher = more signal;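 further: score merges 667nm spot fluorescence with signal-to-noise for antibody binding to printed compounds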
Torsin-1A (Homo sapiens) [8] = target: Torsin-1A (Homo sapiens) (UniProt O14656); experiment: torsin A binders from cell lysate, primary screen, small-molecule microarray, wild-type, 635/667 nm (AID 1149); conditions: COS7 hTOR1A-WT lysate, 635 nm fluorescence, higher = more signal
Torsin-1A (Homo sapiens) [9] = target: Torsin-1A (Homo sapiens) (UniProt O14656); experiment: small-molecule binders of mutant TOR1A in lysate, primary screen, cell lysate, small-molecule microarray, COS7 lysate, 635/667 nm fluorescence (AID 1150); conditions: COS7 hTOR1A mutant lysate, 635 nm fluorescence, higher = more signal;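 further: score pools 667 nm emission and signal to noise measuring lysate protein binding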
[10] = tested on: Sonic hedgehog protein (Shh); experiment: small-molecule binders of Shh protein, primary screen, biochemical, small-molecule microarray, 635/667 nm fluorescence (AID 1151); conditions: small-molecule microarray binding, 635 nm fluorescence; higher = more signal;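 further: Shh protein binding to compounds spotted on small-molecule microarray slides; score combines spot fluorescence intensity with signal-to-noise across triplicate slides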
[11] = E. coli DRC41 culture turbidity changes, primary screen, E. coli filamentation inducer project, strain DRC41, OD650, 48 h (AID 1152);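 further: E. coli MC1000 strain DRC41 lacking acrAB efflux pump and sulA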; conditions: E. coli DRC41 (acrAB sulA), higher = more signal, called active from +8 up or from −8 down
[12] = small-molecule binders of probe aLefty1, primary screen, biochemical, small-molecule microarray, 635/667 nm fluorescence (AID 1153); conditions: higher = more signal;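 further: score merges spot fluorescence with signal-to-noise ratio from the scanned slide images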
[13] = PSAC antagonists in infected red cells, primary screen, cell-based, P. falciparum Indochina, OD700, 1 h (AID 1154); conditions: P. falciparum Indochina infected RBC osmotic lysis, higher = more signal, called active from +8 up or from −8 down
[14] = PSAC antagonists in infected red cells, primary screen, cell-based, P. falciparum Indochina, OD700, 2 h (AID 1155);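 further: lysis reports solute entry through the parasite surface anion channel PSAC; channel blockers reduce lysis of infected cells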; conditions: P. falciparum Indochina infected erythrocytes, osmotic lysis OD700; higher = more signal, called active from +8 up or from −8 down
[15] = osmotic lysis modulators in infected erythrocytes, primary screen, PSAC antagonist project, cell-based, P. falciparum Indochina, OD700, 3 h (AID 1156); conditions: higher = more signal, called active from +8 up or from −8 down
[16] = PSAC antagonists in infected red cells, primary screen, cell-based, P. falciparum Indochina, OD700, 18 h (AID 1157); conditions: P. falciparum Indochina infected erythrocytes, osmotic lysis OD700, 18 h; higher = more signal, called active from +8 up or from −8 down
[17] = modulators of S6 phosphorylation in cells, primary screen, cell-based, A549, cytoblot, luminescence, serum-stimulated (AID 1158); conditions: A549 phospho-S6 cytoblot, 5 h, higher = more signal;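 further: serum-stimulated A549 lung adenocarcinoma cells; signal is phosphorylated S6 detected by cytoblot immunostaining with HRP secondary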
[18] = target: NADPH oxidase 2 (Homo sapiens) (UniProt P04839); experiment: NOX2-dependent H2O2 signal modulators, primary screen, NOX inhibitor project, cell-based, HEK293-NOX2, PMA-stimulated, Amplex Red fluorescence (AID 1159); conditions: 45 min, higher = more signal, called active from +8 up or from −8 down; further: test concentration not given here
[19] = target: NADPH oxidase 4 (Homo sapiens) (UniProt Q9NPH5); experiment: NOX4-dependent H2O2 signal modulators, primary screen, NOX inhibitor project, cell-based, HEK293-NOX4, tetracycline-induced, Amplex Red fluorescence (AID 1160); conditions: 45 min, higher = more signal, called active from +8 up or from −8 down
[20] = target: NADPH oxidase 5 (Homo sapiens) (UniProt Q96PH1); experiment: NOX5-dependent H2O2 signal modulators, primary screen, NOX inhibitor project, cell-based, HEK293-NOX5, Amplex Red fluorescence (AID 1161); conditions: HEK293-NOX5, ionomycin, 45 min, higher = more signal
Chain of NADPH oxidase 5 (Homo sapiens) (Q96PH1 whole entry, looked up): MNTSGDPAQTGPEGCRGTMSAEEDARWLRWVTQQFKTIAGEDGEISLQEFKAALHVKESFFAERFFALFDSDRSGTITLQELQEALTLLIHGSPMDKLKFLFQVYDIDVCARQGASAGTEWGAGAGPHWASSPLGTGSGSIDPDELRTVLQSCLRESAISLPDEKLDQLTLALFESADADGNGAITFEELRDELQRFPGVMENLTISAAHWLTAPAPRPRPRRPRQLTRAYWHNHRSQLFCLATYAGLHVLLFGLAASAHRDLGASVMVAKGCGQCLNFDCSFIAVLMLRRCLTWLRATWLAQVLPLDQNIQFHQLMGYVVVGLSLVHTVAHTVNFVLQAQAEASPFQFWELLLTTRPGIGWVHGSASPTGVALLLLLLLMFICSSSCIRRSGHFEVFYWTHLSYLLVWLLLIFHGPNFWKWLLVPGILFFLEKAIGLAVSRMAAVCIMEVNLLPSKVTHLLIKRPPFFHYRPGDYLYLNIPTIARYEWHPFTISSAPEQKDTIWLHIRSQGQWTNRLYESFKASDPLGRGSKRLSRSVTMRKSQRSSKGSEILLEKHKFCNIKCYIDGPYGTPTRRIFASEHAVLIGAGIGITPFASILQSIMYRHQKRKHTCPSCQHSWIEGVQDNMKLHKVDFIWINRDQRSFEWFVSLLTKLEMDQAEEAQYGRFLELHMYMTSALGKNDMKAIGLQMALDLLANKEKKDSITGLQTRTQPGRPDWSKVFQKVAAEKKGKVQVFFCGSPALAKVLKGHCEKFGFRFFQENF

Chain of Streptavidin (Streptomyces avidinii) (P22629 whole entry, looked up): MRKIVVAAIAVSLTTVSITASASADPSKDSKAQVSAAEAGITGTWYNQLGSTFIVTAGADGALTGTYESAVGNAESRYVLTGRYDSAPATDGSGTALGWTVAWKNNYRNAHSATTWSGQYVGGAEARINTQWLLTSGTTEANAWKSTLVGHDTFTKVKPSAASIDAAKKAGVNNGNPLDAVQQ
Chain of NADPH oxidase 4 (Homo sapiens) (Q9NPH5 whole entry, looked up): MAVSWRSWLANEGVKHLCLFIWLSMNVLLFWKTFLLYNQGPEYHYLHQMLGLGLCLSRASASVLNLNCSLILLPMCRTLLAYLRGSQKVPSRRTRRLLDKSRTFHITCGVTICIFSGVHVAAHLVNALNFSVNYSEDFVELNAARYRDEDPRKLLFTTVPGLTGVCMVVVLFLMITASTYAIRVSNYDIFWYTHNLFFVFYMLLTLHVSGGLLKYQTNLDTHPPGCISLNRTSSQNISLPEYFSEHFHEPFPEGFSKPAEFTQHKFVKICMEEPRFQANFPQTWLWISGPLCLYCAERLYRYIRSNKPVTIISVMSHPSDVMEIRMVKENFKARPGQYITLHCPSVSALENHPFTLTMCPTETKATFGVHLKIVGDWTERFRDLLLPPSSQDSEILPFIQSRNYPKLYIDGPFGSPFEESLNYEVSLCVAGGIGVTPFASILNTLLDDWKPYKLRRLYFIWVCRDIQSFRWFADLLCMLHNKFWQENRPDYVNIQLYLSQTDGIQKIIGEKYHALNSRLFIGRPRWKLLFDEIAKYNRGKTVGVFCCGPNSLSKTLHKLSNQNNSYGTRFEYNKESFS
Chain of Torsin-1A (Homo sapiens) (O14656 whole entry, looked up): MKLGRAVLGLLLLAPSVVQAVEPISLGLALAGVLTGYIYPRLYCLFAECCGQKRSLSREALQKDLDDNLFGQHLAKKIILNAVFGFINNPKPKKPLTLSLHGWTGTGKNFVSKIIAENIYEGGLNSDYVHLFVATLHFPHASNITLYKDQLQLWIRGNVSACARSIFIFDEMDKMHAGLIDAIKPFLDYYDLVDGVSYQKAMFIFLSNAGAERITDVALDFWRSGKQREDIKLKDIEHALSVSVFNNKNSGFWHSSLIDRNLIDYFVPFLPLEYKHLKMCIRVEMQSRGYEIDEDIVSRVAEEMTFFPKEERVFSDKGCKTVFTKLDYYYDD
Chain of NADPH oxidase 2 (Homo sapiens) (P04839 whole entry, looked up): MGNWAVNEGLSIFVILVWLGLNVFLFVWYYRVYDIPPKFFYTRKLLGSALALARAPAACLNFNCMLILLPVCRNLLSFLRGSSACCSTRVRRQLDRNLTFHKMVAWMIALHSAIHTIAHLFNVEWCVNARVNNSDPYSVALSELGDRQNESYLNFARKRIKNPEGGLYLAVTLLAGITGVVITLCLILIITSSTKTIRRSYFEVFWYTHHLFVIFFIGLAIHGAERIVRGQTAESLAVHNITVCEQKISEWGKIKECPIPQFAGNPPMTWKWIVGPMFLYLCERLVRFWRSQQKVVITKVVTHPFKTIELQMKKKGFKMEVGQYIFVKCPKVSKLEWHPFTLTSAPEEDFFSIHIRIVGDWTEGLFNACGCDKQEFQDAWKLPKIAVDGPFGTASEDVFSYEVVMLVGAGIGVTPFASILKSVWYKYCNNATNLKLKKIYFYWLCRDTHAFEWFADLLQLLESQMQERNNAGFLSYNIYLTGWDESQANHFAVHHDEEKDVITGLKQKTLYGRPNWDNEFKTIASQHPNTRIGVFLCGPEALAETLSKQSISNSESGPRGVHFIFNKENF

Compound	composite z-score [1]	z-score [2]	z-score [3]	z-score [4]	z-score [5]	composite z-score [6]	composite z-score [7]	composite z-score (Torsin-1A (Homo sapiens) [8])	composite z-score (Torsin-1A (Homo sapiens) [9])	composite z-score [10]	z-score [11]	composite z-score [12]	z-score [13]	z-score [14]	z-score [15]	z-score [16]	z-score [17]	z-score [18]	z-score [19]	z-score [20]
[N-]=[N+]=NCc1ccccc1[C@H]1OC(c2ccc(OCCCO)cc2)=N[C@@]1(Cc1ccccc1N=[N+]=[N-])C(=O)N1CCCCC1	0.163	-3.39 (inactive)	-0.567 (inactive)	0.236 (inactive)	-1.04 (inactive)	1.31	0.277	0.84	0.89	0.419	0.369 (inactive)	0.72	27.7 (active)	21.4 (active)	2.7 (inactive)	4.56 (inactive)	-0.0152	-2.52 (inactive)	0.328 (inactive)	-0.575
C[C@@H]1ON(c2ccccc2)[C@H](c2ccccc2)[C@H]1C(=O)N1C(=O)OC[C@H]1Cc1ccccc1	-0.0187	-1.04 (inactive)	-0.516 (inactive)	0.951 (inactive)	0.053 (inactive)	1.9	-0.0538	0.242	-0.0355	0.637	0.848 (inactive)	-0.294	1.66 (inactive)	0.282 (inactive)	-0.13 (inactive)	0.379 (inactive)	0.389	0.0547 (inactive)	-0.104 (inactive)	-1.37
C[N+](C)(C)CCCC[C@@H]1NC(=O)[C@H]2C[C@@H](C(=O)NCCCCCCN)[C@@H](c3cccc(OCCO)c3)N2C1=O	0.693	0.0395 (inactive)	0.406 (inactive)	-0.809 (inactive)	-0.254 (inactive)	1.65	0.794	1.33	1.25	2.04	-0.0261 (inactive)	1.29	1.19 (inactive)	0.156 (inactive)	3.3 (inactive)	0.0792 (inactive)	-0.161	1.12 (inactive)	0.64 (inactive)	1.58
CC[C@@H]1[C@@H]2C3C(=O)N(CC)C(=O)C3CC(=O)[C@@H]2[C@H](c2ccc(C)cc2)N1S(=O)(=O)c1ccc(C)cc1 (stereo not given in full)	0.513	-3.1 (inactive)	-1.88 (inactive)	-0.424 (inactive)	-0.42 (inactive)	0.492	-0.0523	-0.087	0.645	1.18	1.29 (inactive)	-0.149	1.39 (inactive)	0.0985 (inactive)	-0.511 (inactive)	-1.35 (inactive)	1.04	1.04 (inactive)	0.451 (inactive)	2.06
O=C1C[C@@](C(=O)NCc2ccccc2)(c2ccc([N+](=O)[O-])cc2)[C@@H](c2ccc(CO)cc2I)N1C1CCCCC1	0.286	-4.73 (inactive)	0.781 (inactive)	0.234 (inactive)	0.583 (inactive)	0.0068	0.572	0.89	0.217	1.13	0.936 (inactive)	0.503	11.6 (active)	1.94 (inactive)	3.44 (inactive)	1.09 (inactive)	-0.153	1.23 (inactive)	-1.03 (inactive)	2.16
Cc1ccc(S[C@]2(C(=O)NCc3ccccc3)CC(=O)N(C3Cc4ccccc4C3)[C@@H]2c2ccc(CO)cc2I)cc1	-0.265	-2.56 (inactive)	-0.394 (inactive)	-0.179 (inactive)	-0.17 (inactive)	-0.299	-0.157	-0.265	-1.03	-0.0358	3.36 (inactive)	0.0049	3.94 (inactive)	-0.533 (inactive)	-0.406 (inactive)	-0.63 (inactive)	1.58	0.542 (inactive)	-0.966 (inactive)	1.42
C#CCOC(=O)N[C@H](C=CCCCC)c1ccccc1	-0.0582	-0.342 (inactive)	-0.604 (inactive)	0.197 (inactive)	0.488 (inactive)	0.335	0.0714	0.28	0.0584	-0.13	-0.288 (inactive)	0.289	0.801 (inactive)	0.852 (inactive)	0.599 (inactive)	0.715 (inactive)	-0.469	0.877 (inactive)	-0.194 (inactive)	-0.212
Cc1ccc(S[C@]2(C(=O)O)CC(=O)N(Cc3ccccc3C(F)(F)F)[C@@H]2c2ccc(CO)cc2)cc1	-0.297	0.455 (inactive)	0.231 (inactive)	0.0279 (inactive)	-0.369 (inactive)	-0.655	-0.113	0.0183	1.46	-1.1	0.281 (inactive)	-0.109	4.63 (inactive)	0.388 (inactive)	0.0934 (inactive)	0.231 (inactive)	-0.854	0.375 (inactive)	0.152 (inactive)	0.476
Cc1ccccc1C(O)C1C=CC2C(=O)N(Cc3ccccc3)C(=O)C2N1n1cnnc1 (stereo not given)	0.166	-0.293 (inactive)	-1.45 (inactive)	-0.667 (inactive)	0.688 (inactive)	0.0691	-0.0986	0.374	0.755	0.59	-0.534 (inactive)	0.0722	1.4 (inactive)	1.2 (inactive)	0.341 (inactive)	0.927 (inactive)	-0.29	-0.4 (inactive)	0.1 (inactive)	0.067
